Measurements as given in ChEMBL document CHEMBL3988442, “University of Dundee, Small-Polar-MMV Screening Library” (2021).
Among all 48,000 compounds or so, about 13,000 (27%) showed an effect of 50% or more. This is one part of the list.

tested on: Wolbachia pipientis; experiment: Anti-Wolbachia Cell-Based Screen; format: functional; design: scale not given: in the data most compounds retested in dose-response had high values; conditions: 5 µM

Point of comparison: `Cc1cc(CNC(=O)Cc2cccs2)ccc1S(C)(=O)=O`, “Percent Effect” value -11.25%. Against it:
- Cc1csc(CN2C[C@@H]3CN(CC4CCOCC4)CCO[C@@H]3C2)n1 — higher, -2.484%
- Fc1cccc(N2CCCC3(CN(Cc4nccs4)CCO3)C2)c1.O=C(O)C(F)(F)F.O=C(O)C(F)(F)F (stereo not drawn) — lower, -19.19%
- CC(C)(C)c1nnc(CN2CCN(C(=O)N3CCCCC3)CC2)o1 — higher, 1.432%
- Cc1ccc(-c2cnn(CC(=O)NC(C)C)c2)cc1 — higher, 96.48%
- CC(C)NC(=O)Cn1cc(-c2ccccc2)cn1 — higher, 1.398%
- CC(C)C(C)(C#N)NC(=O)Cn1cc(-c2ccccc2)cn1 (stereo not drawn) — higher, -4.052%
- CCC(CNC(=O)c1c(C)nn(C)c1OC)Oc1ccccc1 (stereo not drawn) — higher, -1.987%
- CCc1nc(NS(=O)(=O)c2cc(C)ccc2Br)no1 — higher, -0.5408%
- CCCN1CCCn2nc(CNC(=O)CN(C)C3CCCC3)cc2C1 — higher, -1.804%
- CCn1nc(C)c(-c2cncn2CCN(C)C2CCCC2)c1C.Cl — higher, 94.51%
- CCCn1nc(C)c(-c2cncn2CCN(C)C2CCCC2)c1C.Cl — higher, 99.02%
- Cc1nn(C)c2nc(N(C)CCN(C)C3CCCC3)sc12 — higher, -5.269%
- Cc1cc(C)nc(N(C)CCN(C)C2CCCC2)n1 — higher, 8.027%
- CN(CC1CCCC1)C(=O)c1cn(C)nc1-c1cccnc1 — lower, -17.59%
- Cc1nn(C)cc1-c1cncn1CCN(C)C1CCCC1.Cl — higher, 82.1%
- Cn1nnc(C2(NC(=O)c3ccccc3)CCCC2)n1 — lower, -16.42%
- CCc1nc(NC2CCCN(C(=O)C3CC3)C2)c2cnn(C)c2n1 (stereo not drawn) — higher, 100.4%
- CCCn1cc(C(=O)NC2CCN(CC(=O)NC3CC3)CC2)c(C)n1 — lower, -20.41%
- Cn1ncc2c(N[C@@H]3CS(=O)(=O)C[C@H]3O)nc(C(C)(C)C)nc21 — higher, -3.65%
- CC(C)C(=O)N1CCC(CNc2nc(C(C)C)nc3c2cnn3C)CC1 — higher, -5.658%
- Cn1ncc2c(N[C@H]3CCCC[C@@H]3O)nc(C(C)(C)C)nc21 — higher, 2.356%
- Cn1ncc2c(N[C@H]3CC[C@@H](N)CC3)nc(C(C)(C)C)nc21 — lower, -50.36%
- Cn1ncc2c(NC3CCCN(C(=O)C4CC4)C3)nc(C(C)(C)C)nc21 (stereo not drawn) — higher, 108.6%
- COCCN1CC(Nc2nc(C3CCCC3)nc3c2cnn3C)CC1=O (stereo not drawn) — higher, -0.7638%
- CCc1nc(NCC2CCCN(C(=O)C3CC3)C2)c2cnn(C)c2n1 (stereo not drawn) — higher, 149.3%
- COCc1nc(NCC2CCS(=O)(=O)C2)c2cnn(C)c2n1 (stereo not drawn) — higher, 14.43%
- CC(=O)NCCNc1nc(C2CCCC2)nc2c1cnn2C — lower, -24.98%
- CCc1nc(NC2CCN(CC(=O)NC3CC3)CC2)c2cnn(C)c2n1 — higher, 85.47%
- Cc1cc(C(=O)NCc2ccc(N3CCCC(C(N)=O)C3)cc2)no1 (stereo not drawn) — higher, -5.438%
- O=C(Cc1ccc(F)c(F)c1)NC1COc2ccccc2C1=O (stereo not drawn) — lower, -17.04%
- Cc1ccc(CN(CC(=O)NC2CCOCC2)c2ccc(F)cc2)o1 — higher, -4.166%
- CCOc1ncnc2c1CCN(C(=O)CN(C)C)CC2.O=C(O)C(F)(F)F — higher, -0.06996%
- O=C(c1cc[nH]n1)N(Cc1ccc(F)cc1)CC1CC1 — higher, -5.824%
- CCN(CC)C(CNC(=O)CCc1nc(C(C)C)no1)c1ccco1 (stereo not drawn) — higher, -1.128%
- CC(C)c1cc(NC2CCCN(C(=O)c3cccs3)C2)ncn1 (stereo not drawn) — higher, -8.38%
- CCc1nc(NC2CCCN(C(=O)c3cccs3)C2)c2cnn(C)c2n1 (stereo not drawn) — higher, 96.59%
- Cc1nc(N2CCN(C(=O)C3CC3)CC2)c2c(n1)c(C)nn2C — higher, 1.518%
- Cc1nc(NC2CCN(C(=O)C3CC3)CC2)c2cnn(C)c2n1 — higher, 200.9%
- Cn1ncc2c(=O)[nH]c(CN3CCCC3c3cccs3)nc21 (stereo not drawn) — higher, -2.053%
- NC(=O)c1cnc(NC2CCN(C(=O)C3CC3)CC2)c(Cl)c1 — higher, 4.189%
- COC(=O)c1sccc1S(=O)(=O)NCCc1ccoc1 — higher, -8.727%
- CN(C)c1ncc(I)c(C2CCCCN2C)n1 (stereo not drawn) — higher, 140.6%
- CN(C)c1ncc(I)c(C2CCCCN2S(C)(=O)=O)n1 (stereo not drawn) — higher, 26.22%
- CN(C)c1ncc(I)c(C2CCCN2C)n1.Cl (stereo not drawn) — higher, 88.04%
- CN(C)c1cccc(C2CCCN2S(N)(=O)=O)c1 (stereo not drawn) — higher, -8.581%
- CN(C)c1ncc(I)c(C2CCCN2S(C)(=O)=O)n1 (stereo not drawn) — higher, 113.9%
- CC1CCCCN1C(=O)Cn1cc(I)cn1 (stereo not drawn) — higher, 11.08%
- Cc1nc(CN2CCC(CNC(=O)NCCC3CCC3)CC2)oc1C — higher, -2e-14%
- CN(C)C(=O)c1nc(CN2CC(Cc3ccccc3)CC2=O)no1 (stereo not drawn) — higher, 4.683%
- CC(=O)N1CCc2[nH]cnc2C12CCN(C(=O)CCn1cccn1)CC2 — lower, -18.33%
- COC[C@@]12CC[C@@H](N3CCOCC3)C[C@H]1CCN(c1cnccn1)C2 — higher, 11.4%
- CNC(=O)N1CCc2cc(C(=O)N(C)C)c(NCC3CC3)nc2CC1.O=C(O)C(F)(F)F — higher, 7.418%
- CN(C)C(=O)c1cc2c(nc1NCC1CC1)CCN(CC1CC1)CC2 — higher, 87.77%
- CNC(=O)c1cc2c(nc1NCC(C)C)CCN(CC1CC1)CC2.O=C(O)C(F)(F)F.O=C(O)C(F)(F)F — higher, 9.792%
- CN(C)C(=O)c1cc2c(nc1NCC1CC1)CCNCC2 — higher, 103.6%
- CNC(=O)c1cc2c(nc1NCC1CC1)CCN(S(=O)(=O)C1CC1)CC2 — higher, 20.95%
- CNC(=O)N1CCc2cc(C(=O)NCC3CC3)c(NC(C)C)nc2CC1 — higher, 0.2326%
- CNC(=O)c1cc2c(nc1NCC1CC1)CCN(c1ccncn1)CC2.O=C(O)C(F)(F)F — higher, -1.556%
- CCN1CCc2cc(C(=O)N(C)C)c(NCC3CC3)nc2CC1 — higher, 103.3%
- CC(C)Nc1nc2c(cc1C(=O)N(C)C)CCNCC2.O=C(O)C(F)(F)F.O=C(O)C(F)(F)F — higher, -6.085%
- CNC(=O)c1cc2c(nc1NCC1CC1)CCNCC2 — higher, 13.18%
- CCS(=O)(=O)N1CCc2cc(C(=O)N(C)C)c(NCC3CC3)nc2CC1 — higher, 112.1%
- Cc1ccnn1-c1ccc(C(=O)N2CCN(c3cnccn3)CC2)cc1 — higher, 15.98%
- CC/N=c1\nc(NCC)nc2n1C(O)(Nc1cc(Cl)ccc1Cl)CS2 (stereo not drawn) — higher, 112.8%
- CC/N=c1\nc(NCC)nc2n1C(O)(Nc1ccc(C)cc1C)CS2 (stereo not drawn) — higher, 134.3%
- Cc1cc(CNc2cc(Cl)ccc2Cl)no1 — higher, -3.438%
- CC/N=c1\nc(NCC)nc2n1C(O)(Nc1cccc(Cl)c1Cl)CS2 (stereo not drawn) — higher, 212.9%
- CC/N=c1\nc(NCC)nc2n1C(O)(Nc1cccc(C)c1C)CS2 (stereo not drawn) — higher, 97.63%
- O=C(c1cccc2[nH]ncc12)N1CCCC1c1noc(C2CC2)n1 (stereo not drawn) — higher, -9.191%
- COc1ccc(S(=O)(=O)N2CC(CC(=O)O)c3ccccc32)cc1 (stereo not drawn) — higher, -7.807%
- Cl.NCC1CCCCN1C(=O)Cc1cccc(Br)c1 (stereo not drawn) — higher, -8.019%
- N#CC(NC(=O)c1cccc2c1OCCO2)c1ccc(F)cc1F (stereo not drawn) — higher, -4.984%
- CCN(Cc1cc(Cl)ccc1OC)Cc1nccn1C — lower, -15.12%
- CC/N=c1\nc(NCC)nc2n1C(O)(Nc1cc(C)ccc1C)CS2 (stereo not drawn) — higher, 165.1%
- CCn1c(C2CCCN(Cc3ccc(OC)c(C)c3C)C2)nn(C)c1=O (stereo not drawn) — higher, 24.51%
- Cc1ccccc1C(C)NC(=O)CN1CCN(Cc2ccc(Br)s2)CC1 (stereo not drawn) — higher, 1.299%
- O=C1NCC(C(=O)N(Cc2ccc(C(F)(F)F)cc2)C2CC2)N1 (stereo not drawn) — higher, -7.127%
- CS(=O)(=O)Cc1ccc(Cl)cc1NCc1ccccc1F — higher, -2.816%
- O=C(Cc1cccc(F)c1F)NS(=O)(=O)c1ccc(Cl)cc1F — higher, 16.65%
- CC(C)(NC(=O)Cc1ccccc1F)C(C)(C)C(=O)O — higher, 10.54%
- CCC(C)(CC(=O)O)NC(=O)Cc1ccccc1F (stereo not drawn) — higher, -2.363%
- COCCC(=O)NC(C)(C(N)=O)c1cccc(Cl)c1 (stereo not drawn) — higher, 111.9%
- Cc1nncn1CCNC(=O)C(C)(C)c1cccc(Cl)c1 — higher, -9.762%
- Cc1cccc(OCCC(=O)NCC(C)(C)C(N)=O)c1 — higher, -9.486%
- CC(C)(CNC(=O)CCOc1cccc(F)c1)C(N)=O — lower, -11.69%
- CC(C)(NC(=O)Cc1ccccc1F)C(=O)O — higher, 90.43%
- CC(NC(=O)Cc1ccccc1F)(C(N)=O)c1cccc(Cl)c1 (stereo not drawn) — higher, 85.68%
- CC(C)(CNC(=O)C1CCCN(C(N)=O)C1)c1cccc(Cl)c1 (stereo not drawn) — higher, -3.245%
- CC(C)(C)SCC(=O)NC(C)(C(N)=O)c1cccc(Cl)c1 (stereo not drawn) — higher, 113.7%
- COC[C@@]12CC[C@@H](N3CCOCC3)C[C@H]1CCN(c1ncccc1F)C2 — higher, -2.051%
- Cc1nn(C)c(C)c1-c1c(-c2ccccc2)ncn1[C@H](CO)C(=O)O — higher, -8.389%
- Cc1ncsc1CCN(C)C(=O)c1ncccc1O — higher, -5.816%
- CC(C)OCc1cccc(NC(=O)N(C)Cc2ncnn2C)c1 — higher, -5.342%
- O=C1N(Cc2ccc(F)cc2)CCCC12CCN(C1CCSCC1)C2 (stereo not drawn) — higher, -0.8017%
- O=C(Cc1cccs1)NCC1(O)CCSC1 (stereo not drawn) — higher, 0.8903%
- CC(C)(C)OC(=O)NC(C)(C(N)=O)c1cccc(Cl)c1 (stereo not drawn) — higher, 178.1%
- CC(C)(C)CC(=O)NC(C)(C(N)=O)c1cccc(Cl)c1 (stereo not drawn) — higher, 91.43%
- CC(C)(CNC(=O)c1ccc(Cl)o1)NC(=O)OC(C)(C)C — higher, -6.326%
- CC(C)(CNC(=O)c1ccco1)NC(=O)OC(C)(C)C — higher, -7.413%
- CC(NC(=O)Cc1cccs1)(C(N)=O)c1cccc(Cl)c1 (stereo not drawn) — higher, 80.31%
- CC(NC(=O)NCc1cccc(Cl)c1)(C(=O)O)c1ccco1 (stereo not drawn) — higher, 5.605%
- CC(C)(C)C(=O)NCC(=O)NC1CC(c2cccc(Cl)c2)C1 (stereo not drawn) — higher, -7.236%
